Structures can show the parent of a compound that is named as a salt.
Legend:
Settings in all cases: 20 µM; incubation time: 27 h, anaerobic, 37 °C;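 for the amine columns active = adjusted P below 0.05 in both replicates with a change the same way and a mean fold change under 0.8 or over 1.25; inactive = the rest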
[1] = system: Clostridium sporogenes DSM 1664; test: growth (OD595) fold change vs plate DMSO controls (fold change (ratio)); higher = more growth
How it was run: (§1)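 The 96-well mGAM cultures had been kept anaerobic for 27 h at 37 °C before being shaken and read at 595 nm. Blank subtraction, compound background correction with 20 µM compound solutions in water, and a calibration factor of 5 turned the readings into OD. Growth is given as the fold change versus the median of plate DMSO controls. Fold changes above 1.5 were set to NA, and the values are means of 2 biological replicates.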

[2] = system: Escherichia coli IAI1; test: as above
How it was run: as §1

[3] = system: Klebsiella aerogenes DSM 30053; test: as above
How it was run: as §1

[4] = system: Ruminococcus gnavus DSM 108212; test: as above
How it was run: as §1

[5] = system: Klebsiella aerogenes DSM 30053; test: fold change of Histamine concentration vs plate DMSO controls (fold change (ratio)); higher = more amine produced, active = hit call of the paper (significant change in both replicates, either direction)
How it was run: (§2)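 Extracts of whole anaerobic mGAM cultures were analysed for amines by LC–triple-quadrupole MS with dynamic MRM and external calibration curves, with drift corrected within batch. Four gut strains were grown at 37 °C for 27 h in 80 µL wells with compounds at 20 µM final, sweeteners at 50 µM final. Each value expresses fold change over plate DMSO controls. The average of 2 biological replicates is shown.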

[6] = system: Clostridium sporogenes DSM 1664; test: fold change of Tryptamine concentration vs plate DMSO controls (fold change (ratio)); higher = more amine produced, active = hit call of the paper (significant change in both replicates, either direction)
How it was run: as §2

[7] = system: Ruminococcus gnavus DSM 108212; test: as above
How it was run: as §2

[8] = system: Escherichia coli IAI1; test: fold change of Putrescine concentration vs plate DMSO controls (fold change (ratio)); higher = more amine produced, active = hit call of the paper (significant change in both replicates, either direction)
How it was run: as §2

[9] = system: Klebsiella aerogenes DSM 30053; test: as above
How it was run: as §2

[10] = system: Escherichia coli IAI1; test: fold change of Cadaverine concentration vs plate DMSO controls (fold change (ratio)); higher = more amine produced, active = hit call of the paper (significant change in both replicates, either direction)
How it was run: as §2

[11] = system: Klebsiella aerogenes DSM 30053; test: as above
How it was run: as §2

[12] = system: Ruminococcus gnavus DSM 108212; test: fold change of 2-Phenylethylamine concentration vs plate DMSO controls (fold change (ratio)); higher = more amine produced, active = hit call of the paper (significant change in both replicates, either direction)
How it was run: as §2

Structure (SMILES)	growth [1]	growth [2]	growth [3]	growth [4]	fold change of Histamine concentration [5]	fold change of Tryptamine concentration [6]	fold change of Tryptamine concentration [7]	fold change of Putrescine concentration [8]	fold change of Putrescine concentration [9]	fold change of Cadaverine concentration [10]	fold change of Cadaverine concentration [11]	fold change of 2-Phenylethylamine concentration [12]
C[C@]12C=CC(=O)C=C1CC[C@@H]1[C@@H]2CC[C@@]2(C)[C@H]1CC[C@]2(C)O [Methandrostenolone]	1.01	0.989	1	0.931	0.999 (inactive)	0.98 (inactive)	1.03 (inactive)	1.01 (inactive)	0.995 (inactive)	1.01 (inactive)	0.991 (inactive)	1.02 (inactive)
C[C@]12COC(=O)C[C@@H]1CC[C@@H]1[C@@H]2CC[C@@]2(C)[C@H]1CC[C@]2(C)O [Oxandrolone]	0.947	0.993	1.03	0.877	0.945 (inactive)	0.945 (inactive)	1.01 (inactive)	0.974 (inactive)	0.991 (inactive)	1.02 (inactive)	0.999 (inactive)	1.06 (inactive)
COP(=S)(OC)Oc1ccc(SC)c(C)c1	1.1	1.09	0.997	0.973	0.959 (inactive)	1.02 (inactive)	1.08 (inactive)	0.971 (inactive)	0.989 (inactive)	0.98 (inactive)	1.04 (inactive)	1.12 (inactive)
CCC1(c2cccc(O)c2)CCCCN(C)C1 (stereo unspecified) [Meptazinol hydrochloride]	0.881	1.03	1.02	1.01	0.983 (inactive)	1.06 (inactive)	0.997 (inactive)	1.03 (inactive)	1 (inactive)	1.01 (inactive)	1.01 (inactive)	0.997 (inactive)
C=C1CC[C@@]2(O)[C@H]3Cc4ccc(O)c5c4[C@@]2(CCN3CC2CC2)[C@H]1O5 [Nalmefene hydrochloride]	1.08	0.981	1.02	1.07	1.02 (inactive)	0.942 (inactive)	0.59 (inactive)	0.99 (inactive)	1.02 (inactive)	1.03 (inactive)	1.01 (inactive)	0.578 (inactive)
NCC(CC(=O)O)c1ccc(Cl)cc1 (stereo unspecified) [Baclofen]	1.11	1.17	1	1.33	1.04 (inactive)	1.06 (inactive)	1.1 (inactive)	1.09 (inactive)	0.988 (inactive)	1 (inactive)	1.03 (inactive)	1.11 (inactive)
Cc1cc(C)nc(Nc2ccccc2)n1	0.995	1.06	0.999	1.01	0.986 (inactive)	1 (inactive)	1 (inactive)	1.05 (inactive)	1.02 (inactive)	1.05 (inactive)	1.02 (inactive)	1.04 (inactive)
N#Cc1cc(Br)c(O)c(Br)c1	0.976	0.821	0.928	0.963	1.02 (inactive)	0.955 (inactive)	1.02 (inactive)	1.23 (inactive)	0.978 (inactive)	1.29 (active)	0.978 (inactive)	1.01 (inactive)
C=C1C[C@@H]2[C@H](CC[C@]3(C)C(=O)CC[C@@H]23)[C@@]2(C)C=CC(=O)C=C12 [Exemestane]	0.934	1	1.03	1.07	0.984 (inactive)	1.07 (inactive)	1.03 (inactive)	1.05 (inactive)	0.981 (inactive)	0.996 (inactive)	1 (inactive)	1.02 (inactive)
COc1ccc(C(=O)N2CCCC2=O)cc1 [Aniracetam]	0.932	0.978	1.04	0.771	0.853 (inactive)	1.09 (inactive)	1.03 (inactive)	0.929 (inactive)	0.976 (inactive)	1.02 (inactive)	1.01 (inactive)	1.03 (inactive)
Cc1cc(C(F)(C(F)(F)F)C(F)(F)F)ccc1NC(=O)c1cccc(I)c1C(=O)NC(C)(C)CS(C)(=O)=O	1.23	0.991	1.02	0.917	1 (inactive)	0.921 (inactive)	0.939 (inactive)	0.989 (inactive)	1 (inactive)	1 (inactive)	0.987 (inactive)	0.908 (inactive)
c1ccc2c(c1)-c1cccc3cccc-2c13 [Fluoranthene]	0.942	0.967	0.964	1.01	1.04 (inactive)	1.01 (inactive)	1.02 (inactive)	0.995 (inactive)	1.01 (inactive)	1.01 (inactive)	0.976 (inactive)	1.04 (inactive)
CC1(C)C(C=C(Cl)Cl)C1C(=O)OCc1cccc(Oc2ccccc2)c1 (mixture of isomers)	0.957	0.993	1	1.07	1.01 (inactive)	1.05 (inactive)	1.03 (inactive)	1.04 (inactive)	0.995 (inactive)	1.06 (inactive)	1 (inactive)	1.02 (inactive)
CCc1cccc(C)c1N(C(=O)CCl)[C@@H](C)COC	1.01	1.01	0.995	0.912	1.01 (inactive)	1.07 (inactive)	1.01 (inactive)	1.02 (inactive)	0.999 (inactive)	0.998 (inactive)	0.997 (inactive)	1.04 (inactive)
O=c1[nH]c2ccccc2n1CCCN1CCC(n2c(=O)[nH]c3cc(Cl)ccc32)CC1 [Domperidone]	0.989	0.963	1.08	0.669	0.906 (inactive)	1.03 (inactive)	0.984 (inactive)	1.01 (inactive)	0.951 (inactive)	1.03 (inactive)	1 (inactive)	1.03 (inactive)
COC(=O)N(OC)c1ccccc1COc1ccn(-c2ccc(Cl)cc2)n1	0.99	0.988	1.07	1.02	1.02 (inactive)	1.02 (inactive)	0.921 (inactive)	1.04 (inactive)	1.02 (inactive)	1.01 (inactive)	1 (inactive)	0.888 (inactive)
C[C@]12CC[C@H](O)C[C@@H]1CC[C@@H]1[C@@H]2CC[C@]2(C)C(=O)CC[C@@H]12 [Epiandrosterone]	1.01	1.01	0.974	0.678	1.04 (inactive)	0.953 (inactive)	0.973 (inactive)	0.99 (inactive)	1.02 (inactive)	1.02 (inactive)	1 (inactive)	0.962 (inactive)
CS(=O)(=O)c1ccc(C(=O)C2C(=O)CCCC2=O)c([N+](=O)[O-])c1	1.1	1.02	1	1.02	1.02 (inactive)	0.928 (inactive)	1 (inactive)	0.929 (inactive)	0.946 (inactive)	0.973 (inactive)	1.08 (inactive)	0.999 (inactive)
CCN(CC)CCOC(=O)C(O)(c1ccccc1)c1ccccc1 [Benactyzine hydrochloride]	1.07	1.01	1.01	0.944	0.998 (inactive)	0.997 (inactive)	1.06 (inactive)	1.02 (inactive)	0.992 (inactive)	0.986 (inactive)	0.999 (inactive)	1.07 (inactive)
COc1ccc(C(=CC(=O)N2CCOCC2)c2ccc(Cl)cc2)cc1OC (mixture of isomers)	1.18	1.01	1.01	0.966	1.01 (inactive)	1.11 (inactive)	1.08 (inactive)	0.946 (inactive)	0.965 (inactive)	0.929 (inactive)	1.06 (inactive)	1.09 (inactive)
CN[C@@H]1[C@@H](O)[C@@H](O[C@@H]2[C@@H](O)[C@H](O[C@H]3O[C@H](CN)CC[C@H]3N)[C@@H](N)C[C@H]2N)OC[C@]1(C)O.CN[C@@H]1[C@@H](O)[C@@H](O[C@@H]2[C@@H](O)[C@H](O[C@H]3O[C@H]([C@@H](C)N)CC[C@H]3N)[C@@H](N)C[C@H]2N)OC[C@]1(C)O.CN[C@@H]1[C@@H](O)[C@@H](O[C@@H]2[C@@H](O)[C@H](O[C@H]3O[C@H]([C@@H](C)NC)CC[C@H]3N)[C@@H](N)C[C@H]2N)OC[C@]1(C)O [Gentamicine sulfate]	1.12	1.03	0.994	1.16	0.948 (inactive)	0.703 (inactive)	1.08 (inactive)	1.02 (inactive)	1.02 (inactive)	1.02 (inactive)	1.05 (inactive)	1.16 (inactive)
C#CCOc1ccc(CCNC(=O)C(OCC#C)c2ccc(Cl)cc2)cc1OC (stereo unspecified)	1	1.06	1.03	0.954	0.95 (inactive)	0.986 (inactive)	0.989 (inactive)	1.05 (inactive)	1.01 (inactive)	0.933 (inactive)	1.01 (inactive)	0.964 (inactive)
CC(N)C(O)c1ccccc1 (stereo unspecified) [Phenylpropanolamine hydrochloride]	0.914	1.04	0.98	1.21	1.1 (inactive)	1.22 (inactive)	1.07 (inactive)	1.06 (inactive)	1.03 (inactive)	1.05 (inactive)	0.982 (inactive)	1.08 (inactive)
